Laboratory results reported in ChEMBL document CHEMBL1157539, “Thousands of chemical starting points for antimalarial lead identification” (Nature, 2010).

system: Plasmodium falciparum; test: GSK_TCMDC: Inhibition of Plasmodium falciparum Dd2 in whole red blood cells, using parasite LDH activity as an index of growth. Test compounds present at 2uM; assay type: functional

Q: Which Inhibition does the source give for O=C(Nc1ccc(S(=O)(=O)N2CCCCC2)cc1)c1cc(-c2ccccc2O)n[nH]1 here?
A: Its Inhibition is 81%.

Q: With COc1ccc(CNCc2ccsc2)cc1-c1ccc(OC)c(S(=O)(=O)NCCN2CCCC2)c1.O=C(O)C(F)(F)F as the compound, how does the Inhibition read?
A: The Inhibition was 62%.

Q: How did the Inhibition turn out when Cn1nc(C(F)(F)F)c(-c2ccc(Br)cc2)c1NC(=O)Cc1ccccc1F was run?
A: Its Inhibition is 100%.

Q: With NC1CCCN(Cc2ccc(-c3ccc(-c4nc5cc(F)ccc5[nH]4)s3)cc2)C1.O=C(O)C(F)(F)F (configuration not stated) as the compound, how does the Inhibition read?
A: Its Inhibition is 98%.

Q: How did the Inhibition turn out when C=CC[C@H](NC(=O)c1ccc(NS(=O)(=O)c2ccc3nc(N)[nH]c(=O)c3c2)cc1)C(=O)OCCCC was run?
A: The Inhibition was 2%.

Q: With NC1CCN(Cc2cccc(-c3ccc(-c4nc5ccccc5[nH]4)cc3)c2)C1.O=C(O)C(F)(F)F (configuration not stated) as the compound, how does the Inhibition read?
A: The Inhibition was 58%.

Q: Which Inhibition does the source give for COc1ccc(C2CC(c3cccs3)=NN2C(=O)c2ccccc2)cc1OC (configuration not stated) here?
A: The Inhibition was 83%.

Q: Which Inhibition does the source give for CN1CCC(NCc2ccc(-c3cccc(S(=O)(=O)NCc4ccccc4)c3)cc2)CC1.O=C(O)C(F)(F)F here?
A: The Inhibition was 94%.

Q: How did the Inhibition turn out when Cc1nnsc1C(=O)Nc1cccc(-c2ccc(-c3nc4ccccc4[nH]3)cc2)c1 was run?
A: The Inhibition was 58%.

Q: CN(C)C(=O)CC(=O)NCc1cccc(Cl)c1 was tested. Which Inhibition did it give?
A: Its Inhibition is 3%.

Q: With COc1cc(-c2nc(-c3ccccc3)c(-c3ccccc3)[nH]2)cc(OC)c1O as the compound, how does the Inhibition read?
A: The Inhibition was 90%.

Q: Which Inhibition does the source give for CCc1cc2c(Sc3nc4ccccc4[nH]3)ncnc2s1 here?
A: Its Inhibition is 98%.

Q: With CCN(CC)CCCN(Cc1ccc(-c2ccc(C(F)(F)F)cc2)cc1)C(=O)Cn1c(SCc2cccc(F)c2F)cc(=O)c2ccccc21.O=C(O)C(O)C(O)C(=O)O as the compound, how does the Inhibition read?
A: The Inhibition was 82%.

Q: CCC(CC)n1cc2c(ccc3nc(N)nc(N)c32)n1 was tested. Which Inhibition did it give?
A: Its Inhibition is 0%.

Q: CCOc1cc(C(=O)NCc2cccc(C(F)(F)F)c2)ccc1-c1nc2cc(Cl)ccc2[nH]1 was tested. Which Inhibition did it give?
A: Its Inhibition is 31%.

Q: For COc1ccc(CC(=O)Nc2ccc(-c3cccc(-c4nc5cccc(C)c5[nH]4)c3)cc2)cc1O, which Inhibition is on record?
A: Its Inhibition is 30%.

Q: With Cc1ccc(Oc2cnn(C)c(=O)c2Nc2cccc(C(=O)NCCc3ccccn3)c2)c(C)c1 as the compound, how does the Inhibition read?
A: The Inhibition was 94%.

Q: For COc1ccc2nccc([C@@H](O)CN3CCC(NCCOc4ccccc4[N+](=O)[O-])CC3)c2c1.O=C(O)C(=O)O, which Inhibition is on record?
A: The Inhibition was 98%.

Q: With CS(=O)(=O)CCNCc1ccc(-c2ccc3ncnc(Nc4ccc(OCc5ccccc5)c(Cl)c4)c3c2)o1.Cl [GW574783B] as the compound, how does the Inhibition read?
A: The Inhibition was 76%.

Q: How did the Inhibition turn out when O=C(O)C(F)(F)F.O=C1CCCN1CCCNCc1ccc(-c2ccc(-c3nc4cc(C(F)(F)F)ccc4[nH]3)s2)cc1 was run?
A: The Inhibition was 96%.

Q: With COc1ccc(NC(=O)c2cccc(Br)c2)cc1N1CCN(CCCCCCCN2CCN(c3cc(NC(=O)c4cccc(Br)c4)ccc3OC)CC2)CC1.Cl as the compound, how does the Inhibition read?
A: The Inhibition was 93%.

Q: For CNc1c2c(nc3ccc(NC(=O)CCCCCCc4ccccc4)cc13)CCCC2.Cl, which Inhibition is on record?
A: Its Inhibition is 82%.

Q: Which Inhibition does the source give for COc1ccc2ccccc2c1CCCCN1CCN(CC(c2ccc(F)cc2)N2CCN(C(C)C)CC2)CC1.Cl (configuration not stated) here?
A: Its Inhibition is 83%.

Q: Which Inhibition does the source give for Cn1cnc2c(Nc3ccncc3)nc(-c3ccc4ccccc4c3)nc21 here?
A: The Inhibition was 66%.

Q: For CC(C)NCc1cccc(-c2ccc(-c3nc4ccccc4[nH]3)cc2)c1.O=C(O)C(F)(F)F, which Inhibition is on record?
A: The Inhibition was 66%.

Q: How did the Inhibition turn out when O=C(N[C@@H](Cc1ccccc1)C(=O)NCc1cccc2ccccc12)c1ccc(O)c(-c2ccc(Cl)c(Cl)c2)c1 was run?
A: The Inhibition was 97%.

Q: How did the Inhibition turn out when O=C(Nc1ccc2c(c1)CCNCC2)Nc1ccc2ccccc2c1.O=C(O)C(F)(F)F was run?
A: Its Inhibition is 23%.

Q: COc1ccccc1C1CCN(CCCCNC(=O)c2ccc(/C=C/c3cc(Cl)cc(Cl)c3)cc2)CC1 was tested. Which Inhibition did it give?
A: The Inhibition was 30%.

Q: With COc1cc(OC)c(NC(=O)C2c3ccccc3C(=O)N(CC(C)C)C2c2cccs2)cc1Cl (configuration not stated) as the compound, how does the Inhibition read?
A: The Inhibition was 100%.

Q: For CN(CC(=O)Nc1ccc(F)cc1)C(=O)c1ccc(-c2ccc(F)cc2)o1, which Inhibition is on record?
A: Its Inhibition is 84%.

Q: COc1ccc(C2CC(=O)C3=C(C2)NC(C)=C(C(=O)OC(C)C)C3c2cccc(O)c2)cc1OC (configuration not stated) was tested. Which Inhibition did it give?
A: The Inhibition was 85%.

Q: With CC(=O)c1ccc(-n2ccnc2)cc1 as the compound, how does the Inhibition read?
A: The Inhibition was 0%.

Q: With COc1cc2ccccc2c(OC)c1CCNCCCCNCCc1c(OC)cc2ccccc2c1OC.CS(=O)(=O)O as the compound, how does the Inhibition read?
A: The Inhibition was 30%.

Q: With Cc1cccc2nc(-c3ccc(-c4ccc(CNCCCNS(C)(=O)=O)cc4)s3)[nH]c12.O=C(O)C(F)(F)F as the compound, how does the Inhibition read?
A: Its Inhibition is 4%.

Q: For CN(CCCCCNC(=O)/C=C/c1ccc(Cl)c(Cl)c1)CCCCc1c[nH]c2ccccc12, which Inhibition is on record?
A: The Inhibition was 15%.

Q: For Cc1nc(N)nc(N)c1CCCOc1ccccc1Br, which Inhibition is on record?
A: Its Inhibition is 5%.

Q: With CCOC(=O)NC1=NC(=N)N(OCCCOc2cc(Cl)c(Cl)cc2Cl)C(C)(C)N1 as the compound, how does the Inhibition read?
A: The Inhibition was 94%.
